Test [1] concerns the target MAP kinase-activated protein kinase 2 (Homo sapiens) (UniProt P49137). The following applies: at 10 µM.
The target of test [2] is Serine/threonine-protein kinase MARK1 (Homo sapiens) (UniProt Q9P0L2). The following applies: at 1 µM.
The target is the same in test [3]. The conditions noted are these: at 10 µM.
Test [4] has as its target Dual specificity mitogen-activated protein kinase kinase 1 (Homo sapiens) (UniProt Q02750). The conditions noted are these: at 1 µM.
The target is the same in test [5]. The conditions noted are these: at 10 µM.
Test [6] deals with Maternal embryonic leucine zipper kinase (Homo sapiens) (UniProt Q14680). The conditions noted are these: at 1 µM.
For test [7] the target is unchanged. The conditions noted are these: at 10 µM.
In test [8] the target is Misshapen-like kinase 1 (Homo sapiens) (UniProt Q8N4C8). The following applies: at 10 µM.
The target of test [9] is T1, Dual specificity mitogen-activated protein kinase kinase 7 (Homo sapiens) (UniProt O14733).
T1 sequence (whole entry): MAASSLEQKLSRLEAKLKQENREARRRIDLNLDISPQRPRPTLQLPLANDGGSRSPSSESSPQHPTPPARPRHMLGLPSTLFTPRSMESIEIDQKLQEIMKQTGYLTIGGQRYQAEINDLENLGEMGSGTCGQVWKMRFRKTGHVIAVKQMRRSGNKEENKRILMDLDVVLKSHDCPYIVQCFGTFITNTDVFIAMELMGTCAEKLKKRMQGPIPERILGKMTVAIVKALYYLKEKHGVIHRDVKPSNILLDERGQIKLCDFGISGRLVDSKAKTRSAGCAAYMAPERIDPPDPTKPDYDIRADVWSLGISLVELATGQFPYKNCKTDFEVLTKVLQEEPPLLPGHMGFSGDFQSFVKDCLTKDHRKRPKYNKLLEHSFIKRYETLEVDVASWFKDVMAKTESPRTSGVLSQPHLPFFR
The conditions noted are these: at 1 µM.

Test [10] concerns the target T1, Dual specificity mitogen-activated protein kinase kinase 7 (Homo sapiens). The following applies: at 10 µM.
Test [11] has as its target Myosin light chain kinase, smooth muscle (Homo sapiens) (UniProt Q15746). The following applies: at 1 µM.
For test [12] the target is unchanged. The following applies: at 10 µM.
Test [13] addresses Mitogen-activated protein kinase kinase kinase 9 (Homo sapiens) (UniProt P80192). The conditions noted are these: at 1 µM.
The target is the same in test [14]. The following applies: at 10 µM.
In test [15] the target is MAP kinase-activated protein kinase 3 (Homo sapiens) (UniProt Q16644). The conditions noted are these: at 10 µM.
The target of test [16] is Misshapen-like kinase 1 (Homo sapiens) (UniProt Q8N4C8). The following applies: at 1 µM.
For test [17], the target named is T2, Dual specificity mitogen-activated protein kinase kinase 6 (Homo sapiens) (UniProt P52564).
T2 sequence (whole entry): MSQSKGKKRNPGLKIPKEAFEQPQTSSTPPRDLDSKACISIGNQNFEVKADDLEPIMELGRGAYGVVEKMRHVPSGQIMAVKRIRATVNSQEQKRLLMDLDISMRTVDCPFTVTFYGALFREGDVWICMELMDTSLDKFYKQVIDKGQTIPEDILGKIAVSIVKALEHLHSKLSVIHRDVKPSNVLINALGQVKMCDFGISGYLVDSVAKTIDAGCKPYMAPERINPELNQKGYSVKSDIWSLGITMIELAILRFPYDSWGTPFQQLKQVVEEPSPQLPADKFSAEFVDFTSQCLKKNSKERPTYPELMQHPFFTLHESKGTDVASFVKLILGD
The conditions noted are these: at 1 µM.

Test [18] has as its target T2, Dual specificity mitogen-activated protein kinase kinase 6 (Homo sapiens). The conditions noted are these: at 10 µM.
Test [19] addresses Serine/threonine-protein kinase MRCK alpha (Homo sapiens) (UniProt Q5VT25). The following applies: at 10 µM.
Test [20] shares this target. The following applies: at 1 µM.

Chain of Serine/threonine-protein kinase MRCK alpha (Homo sapiens) (Q5VT25 whole entry): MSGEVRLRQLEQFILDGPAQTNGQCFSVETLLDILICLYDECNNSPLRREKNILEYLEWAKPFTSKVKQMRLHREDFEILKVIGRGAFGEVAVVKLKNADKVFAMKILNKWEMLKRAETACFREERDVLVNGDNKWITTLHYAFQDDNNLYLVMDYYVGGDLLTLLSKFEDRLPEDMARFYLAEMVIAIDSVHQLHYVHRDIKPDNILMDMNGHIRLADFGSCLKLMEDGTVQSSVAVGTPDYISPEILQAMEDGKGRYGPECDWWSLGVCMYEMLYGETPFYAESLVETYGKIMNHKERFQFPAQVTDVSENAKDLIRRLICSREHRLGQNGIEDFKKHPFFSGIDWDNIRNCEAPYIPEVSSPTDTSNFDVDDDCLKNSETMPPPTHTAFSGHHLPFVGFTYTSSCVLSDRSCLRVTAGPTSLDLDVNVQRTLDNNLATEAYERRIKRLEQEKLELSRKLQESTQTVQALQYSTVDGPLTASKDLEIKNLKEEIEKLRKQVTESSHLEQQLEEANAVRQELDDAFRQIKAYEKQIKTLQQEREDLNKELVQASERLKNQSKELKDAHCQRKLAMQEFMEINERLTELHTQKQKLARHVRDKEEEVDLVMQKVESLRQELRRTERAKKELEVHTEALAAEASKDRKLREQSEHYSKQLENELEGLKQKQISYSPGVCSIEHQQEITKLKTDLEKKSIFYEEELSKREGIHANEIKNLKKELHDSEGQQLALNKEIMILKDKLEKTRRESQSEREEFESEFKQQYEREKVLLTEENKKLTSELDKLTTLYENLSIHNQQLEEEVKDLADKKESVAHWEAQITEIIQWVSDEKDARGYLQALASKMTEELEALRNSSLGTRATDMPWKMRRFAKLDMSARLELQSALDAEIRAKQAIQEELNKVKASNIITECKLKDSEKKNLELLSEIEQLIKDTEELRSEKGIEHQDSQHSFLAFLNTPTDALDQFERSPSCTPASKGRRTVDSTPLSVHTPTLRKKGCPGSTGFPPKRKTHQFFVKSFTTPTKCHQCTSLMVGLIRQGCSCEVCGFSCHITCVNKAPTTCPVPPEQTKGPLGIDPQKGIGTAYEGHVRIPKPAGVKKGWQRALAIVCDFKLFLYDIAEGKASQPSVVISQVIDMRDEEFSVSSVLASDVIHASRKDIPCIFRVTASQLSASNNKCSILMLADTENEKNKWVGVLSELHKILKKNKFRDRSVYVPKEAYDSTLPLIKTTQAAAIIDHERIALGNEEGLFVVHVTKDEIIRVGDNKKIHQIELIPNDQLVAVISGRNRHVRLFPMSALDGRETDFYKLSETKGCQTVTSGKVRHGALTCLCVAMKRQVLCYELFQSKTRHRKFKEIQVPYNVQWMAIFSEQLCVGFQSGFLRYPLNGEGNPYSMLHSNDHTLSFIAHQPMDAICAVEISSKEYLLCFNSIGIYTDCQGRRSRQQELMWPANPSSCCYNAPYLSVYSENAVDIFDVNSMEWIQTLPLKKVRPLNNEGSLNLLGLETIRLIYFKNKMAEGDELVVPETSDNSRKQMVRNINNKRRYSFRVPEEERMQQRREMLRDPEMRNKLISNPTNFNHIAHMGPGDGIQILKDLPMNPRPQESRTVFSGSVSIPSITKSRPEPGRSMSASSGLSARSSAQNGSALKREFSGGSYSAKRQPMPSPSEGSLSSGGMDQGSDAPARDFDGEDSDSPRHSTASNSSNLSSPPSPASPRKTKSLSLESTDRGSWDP
Chain of MAP kinase-activated protein kinase 2 (Homo sapiens) (P49137 whole entry, looked up): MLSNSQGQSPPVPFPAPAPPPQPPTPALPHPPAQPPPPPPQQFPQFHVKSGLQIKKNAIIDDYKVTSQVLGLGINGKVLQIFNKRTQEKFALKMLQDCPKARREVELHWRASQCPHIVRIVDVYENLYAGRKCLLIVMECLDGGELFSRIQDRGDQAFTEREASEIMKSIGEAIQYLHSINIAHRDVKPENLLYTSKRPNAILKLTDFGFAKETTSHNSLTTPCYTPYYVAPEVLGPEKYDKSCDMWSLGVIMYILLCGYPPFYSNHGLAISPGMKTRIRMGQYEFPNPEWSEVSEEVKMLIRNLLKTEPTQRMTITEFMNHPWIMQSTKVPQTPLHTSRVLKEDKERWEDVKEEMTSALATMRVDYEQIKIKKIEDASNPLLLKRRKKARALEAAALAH
Chain of Serine/threonine-protein kinase MARK1 (Homo sapiens) (Q9P0L2 whole entry, looked up): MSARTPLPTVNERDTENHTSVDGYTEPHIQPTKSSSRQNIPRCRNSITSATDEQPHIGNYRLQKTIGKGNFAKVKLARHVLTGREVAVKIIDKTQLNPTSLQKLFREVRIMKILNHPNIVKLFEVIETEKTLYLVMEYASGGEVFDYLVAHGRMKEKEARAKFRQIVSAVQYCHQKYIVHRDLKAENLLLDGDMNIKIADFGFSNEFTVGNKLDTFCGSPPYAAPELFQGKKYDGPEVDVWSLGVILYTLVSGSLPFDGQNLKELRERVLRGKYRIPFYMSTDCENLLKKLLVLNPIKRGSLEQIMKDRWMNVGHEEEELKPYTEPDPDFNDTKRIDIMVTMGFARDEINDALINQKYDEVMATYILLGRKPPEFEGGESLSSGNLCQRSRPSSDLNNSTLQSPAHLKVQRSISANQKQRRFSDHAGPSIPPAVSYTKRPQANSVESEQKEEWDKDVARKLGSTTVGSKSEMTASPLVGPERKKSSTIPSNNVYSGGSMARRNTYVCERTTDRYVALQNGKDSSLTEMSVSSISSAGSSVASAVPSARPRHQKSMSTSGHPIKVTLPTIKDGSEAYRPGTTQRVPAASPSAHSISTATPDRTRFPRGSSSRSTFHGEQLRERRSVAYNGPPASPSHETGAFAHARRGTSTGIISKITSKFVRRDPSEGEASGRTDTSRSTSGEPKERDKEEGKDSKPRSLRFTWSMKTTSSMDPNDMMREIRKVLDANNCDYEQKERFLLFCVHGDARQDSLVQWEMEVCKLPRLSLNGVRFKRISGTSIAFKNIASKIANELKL
Chain of Misshapen-like kinase 1 (Homo sapiens) (Q8N4C8 whole entry, looked up): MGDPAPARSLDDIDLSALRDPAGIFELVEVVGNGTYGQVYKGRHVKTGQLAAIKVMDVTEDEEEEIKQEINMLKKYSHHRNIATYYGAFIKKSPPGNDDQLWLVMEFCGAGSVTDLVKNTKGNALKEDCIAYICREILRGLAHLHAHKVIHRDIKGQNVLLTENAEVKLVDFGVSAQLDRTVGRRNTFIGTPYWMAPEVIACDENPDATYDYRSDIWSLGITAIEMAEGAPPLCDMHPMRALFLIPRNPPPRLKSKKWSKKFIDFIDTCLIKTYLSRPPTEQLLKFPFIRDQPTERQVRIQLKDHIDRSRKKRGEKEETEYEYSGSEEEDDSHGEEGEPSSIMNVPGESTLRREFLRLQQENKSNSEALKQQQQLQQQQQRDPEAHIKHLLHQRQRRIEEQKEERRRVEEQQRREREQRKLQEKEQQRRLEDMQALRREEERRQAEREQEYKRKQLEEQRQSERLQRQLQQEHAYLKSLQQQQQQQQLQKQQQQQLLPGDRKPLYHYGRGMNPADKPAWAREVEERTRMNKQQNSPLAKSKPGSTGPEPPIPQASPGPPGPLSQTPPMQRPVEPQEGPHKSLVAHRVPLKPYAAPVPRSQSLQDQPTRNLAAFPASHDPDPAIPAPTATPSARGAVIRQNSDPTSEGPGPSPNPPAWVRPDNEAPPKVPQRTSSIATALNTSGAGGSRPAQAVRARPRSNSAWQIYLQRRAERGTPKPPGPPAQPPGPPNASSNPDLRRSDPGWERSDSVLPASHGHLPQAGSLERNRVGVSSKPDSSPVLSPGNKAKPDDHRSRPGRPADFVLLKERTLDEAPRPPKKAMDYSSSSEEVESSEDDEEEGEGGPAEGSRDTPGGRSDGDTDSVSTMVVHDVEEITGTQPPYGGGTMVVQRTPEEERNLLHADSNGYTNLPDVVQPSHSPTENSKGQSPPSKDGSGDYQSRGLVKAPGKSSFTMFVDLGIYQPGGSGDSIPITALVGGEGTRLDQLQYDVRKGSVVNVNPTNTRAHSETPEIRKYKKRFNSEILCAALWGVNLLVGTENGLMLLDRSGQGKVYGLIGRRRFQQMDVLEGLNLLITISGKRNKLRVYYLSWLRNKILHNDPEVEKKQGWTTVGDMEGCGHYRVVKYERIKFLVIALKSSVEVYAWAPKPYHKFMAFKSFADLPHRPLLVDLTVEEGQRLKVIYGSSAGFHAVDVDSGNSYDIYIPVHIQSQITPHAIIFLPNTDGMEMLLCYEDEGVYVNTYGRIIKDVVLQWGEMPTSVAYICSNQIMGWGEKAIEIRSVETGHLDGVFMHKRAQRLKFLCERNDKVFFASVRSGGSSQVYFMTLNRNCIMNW
Chain of Dual specificity mitogen-activated protein kinase kinase 1 (Homo sapiens) (Q02750 whole entry): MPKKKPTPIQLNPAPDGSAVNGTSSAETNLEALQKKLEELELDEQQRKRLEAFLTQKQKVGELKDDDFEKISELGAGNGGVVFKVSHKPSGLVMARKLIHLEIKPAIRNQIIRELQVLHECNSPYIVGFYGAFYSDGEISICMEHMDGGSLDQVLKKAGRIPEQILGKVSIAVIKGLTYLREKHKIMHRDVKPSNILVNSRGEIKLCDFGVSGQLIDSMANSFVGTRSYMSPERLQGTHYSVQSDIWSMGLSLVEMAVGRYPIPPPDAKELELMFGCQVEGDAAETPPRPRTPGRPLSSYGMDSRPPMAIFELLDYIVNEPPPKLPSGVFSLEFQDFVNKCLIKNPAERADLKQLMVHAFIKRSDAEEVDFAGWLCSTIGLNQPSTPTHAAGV
Chain of MAP kinase-activated protein kinase 3 (Homo sapiens) (Q16644 whole entry, looked up): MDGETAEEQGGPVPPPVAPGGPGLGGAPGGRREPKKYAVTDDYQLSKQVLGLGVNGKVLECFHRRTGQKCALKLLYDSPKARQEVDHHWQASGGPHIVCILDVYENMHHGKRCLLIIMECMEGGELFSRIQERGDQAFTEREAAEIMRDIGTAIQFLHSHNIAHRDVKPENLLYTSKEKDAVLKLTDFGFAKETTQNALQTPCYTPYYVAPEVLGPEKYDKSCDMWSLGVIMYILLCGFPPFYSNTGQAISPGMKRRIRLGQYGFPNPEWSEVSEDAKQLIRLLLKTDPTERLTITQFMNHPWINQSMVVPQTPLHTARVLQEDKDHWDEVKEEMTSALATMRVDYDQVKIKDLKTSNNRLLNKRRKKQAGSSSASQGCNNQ

Regarding `O=C1NC(=O)C(c2c[nH]c3ccccc23)=C1c1c[nH]c2ccccc12`, the residual activity is 79% in test [1]; 81% in [2]; 37% in [3]; 34% in [4]; 7% in test [5]; 80% in test [6]. For the same compound, the residual activity in test [7] was found to be 27%; in test [8], 41%; in test [9] it was 126%; in test [10] it was 117%; in test [11], 61%; in [12], 15%. The values for the residual activity in test [13] and in [14] were 43% and 8%, respectively.

On to `CN(C)S(=O)(=O)c1ccc2c(c1)/C(=C/c1cc3c([nH]1)CCCC3)C(=O)N2`, for which the residual activity was 92% in [1]; 92% in test [15]; 24% in test [2]; 17% in test [3]; 83% in test [5]; 95% in test [7]. Also, the residual activity in test [16] stood at 124%; in test [8], 97%; in test [17] it was 91%; in test [9], 82%; in test [10], 95%; in [12] it was 88%. In addition, the residual activity in test [13] turned out to be 84%; in test [14], 64%.

In the case of `N#C/C(=C\c1ccc(O)c(O)c1)C(=O)NCc1ccccc1`, the residual activity in test [1] came out at 77%; in test [2], 85%; in test [3] it was 88%; in test [6], 80%; in test [7] it was 72%; in test [8], 84%. The residual activity is 89% in test [17]; 101% in test [18]; 83% in test [9]; 68% in test [10]; 101% in [11]; 100% in test [12]. Moreover, the residual activity in [19] was 87%.

Regarding `O=C1Nc2ccc(Cl)cc2/C1=C/c1cc(Cl)c(O)c(Cl)c1`, the residual activity in test [1] was found to be 71%; in [15], 61%; in [2] it was 69%; in [3] it was 35%; in test [4], 99%; in [5], 49%. Further, the residual activity in test [6] amounted to 60%; in test [7], 46%; in test [16], 35%; in [8], 35%; in test [17], 82%; in [18], 38%. Also, the residual activity worked out at 95% in [9]; 61% in test [10]; 39% in test [11]; 37% in test [12]; 56% in [13]; 18% in [14]. In addition, the results for the residual activity in test [20] and in test [19] were 99% and 96%, respectively.

`O=C1NC(=O)c2c1c1c3ccccc3[nH]c1n1cncc21`: the residual activity in [1] worked out at 89%; in [15], 82%; in [2], 25%; in test [3], 21%; in test [4], 59%; in test [5], 67%. Besides, the residual activity came out at 27% in test [6]; 10% in test [7]; 77% in test [16]; 45% in test [8]; 69% in test [17]; 21% in test [18]. Besides, the residual activity worked out at 42% in test [9]; 27% in test [10]; 11% in test [11]; 8% in test [12]; 33% in test [13]; 12% in test [14]. The residual activity in [20] was 99%; in test [19], 90%.

With `NCCNc1ncc(C(N)=O)c(Nc2cccc(C(F)(F)F)c2)n1`, the residual activity in test [1] is 49%; in test [15] it was 72%; in test [2], 72%; in test [3], 30%; in test [4] it was 73%; in [5], 25%. Besides, the residual activity in test [17] amounted to 18%; in test [18], 6%; in test [9], 73%; in test [10], 38%; in [11] it was 67%; in [12], 55%. The residual activity came to 30% in [13], 4% in test [14], 104% in test [20] and 105% in test [19].

For the compound `O=C1C(Cl)=C(N2C(=O)CCC2=O)C(=O)c2ccccc21`, the residual activity in test [1] stood at 87%; in test [15], 100%; in test [2], 82%; in [3], 81%; in test [5], 67%; in test [7], 70%. Also, the residual activity turned out to be 67% in test [9]; 78% in [10]; 75% in [12]; 96% in test [13]; 91% in test [14]; 94% in test [19].

As for `CC(C)[C@H](CO)Nc1nc(Nc2cc(N)cc(Cl)c2)c2ncn(C(C)C)c2n1`, the residual activity in [1] was 117%; in test [2], 92%; in test [3], 38%; in test [8], 73%; in test [17], 93%; in test [18], 78%. Also, the residual activity is 95% in [9], 82% in test [11], 29% in test [12] and 122% in test [20].

Consider `Cn1c2ccccc2c2c3c(c4c5ccccc5n(CCC#N)c4c21)CNC3=O`, for which the residual activity in [15] turned out to be 77%; in [2] it was 4%; in test [3], 5%; in test [4], 36%; in [5], 34%; in [6], 9%. Further, the residual activity in [7] turned out to be 4%; in test [16], 21%; in [8], 16%; in test [17], 0%; in test [18], 1%; in test [9], 52%. For the same compound, the residual activity was 34% in test [10]; 16% in test [11]; 11% in test [12]; 2% in test [13]; 2% in [14]; 79% in test [19].

Consider `O=c1cc(N2CCOCC2)oc2c1ccc1ccccc12`, for which the residual activity in test [1] is 87%; in [15] it was 109%; in [2], 93%; in [3], 89%; in test [5], 92%; in [6], 92%. In addition, the residual activity in test [7] was found to be 91%; in test [16], 102%; in [8], 110%; in [17], 92%; in test [18] it was 86%; in [9], 102%. Also, the residual activity turned out to be 94% in test [10]; 92% in test [11]; 77% in test [12]; 96% in test [13]; 101% in [14]; 105% in [20]. The residual activity in [19] came to 99%.

Take `Cc1cc(C)c(/C=C2\C(=O)Nc3ccccc32)[nH]1`: the residual activity came to 103% in [1]; 101% in test [15]; 65% in test [2]; 20% in test [3]; 41% in test [4]; 31% in test [5]. The residual activity in [16] turned out to be 71%; in test [8], 58%; in test [17] it was 60%; in test [18], 76%; in [11], 32%; in test [12], 39%.

Regarding `Nc1ncnc2c1c(-c1ccc(Oc3ccccc3)cc1)cn2C1CCCC1`, the residual activity came to 77% in test [1]; 84% in test [15]; 74% in [2]; 54% in [3]; 48% in [4]; 24% in [5]. For the same compound, the residual activity in test [6] stood at 72%; in [7], 31%; in [16] it was 93%; in [8] it was 82%; in test [17] it was 85%; in [18], 89%. The residual activity in [9] came to 95%; in [10] it was 79%; in test [11] it was 63%; in test [12], 45%; in [20], 107%; in [19], 118%.

`CC(C)(C)n1nc(Cc2cccc3ccccc23)c2c(N)ncnc21`: the residual activity came out at 90% in test [15]; 91% in [2]; 80% in test [3]; 94% in [4]; 63% in test [5]; 72% in [6]. Further, the residual activity in [7] came to 30%; in test [16] it was 86%; in test [8], 26%; in [17], 57%; in test [18] it was 38%; in test [9], 98%. For the same compound, the residual activity in test [10] was 94%; in test [11] it was 73%; in test [12], 87%; in [13] it was 68%; in test [14] it was 18%; in test [20] it was 95%. The residual activity in test [19] is 119%.

Take `O=C(O)/C=C/c1cc(Br)c(Br)c(Br)c1Br`: the residual activity came out at 79% in test [1]; 82% in [15]; 104% in [2]; 82% in test [3]; 106% in test [4]; 65% in test [5]. The residual activity was found to be 82% in test [6]; 80% in test [7]; 105% in test [16]; 87% in [8]; 99% in test [17]; 84% in test [18]. In addition, the residual activity in test [10] stood at 71%; in test [11], 94%; in [12], 22%; in test [13], 93%; in [14], 72%.

On to `O=C1Cc2c([nH]c3ccc([N+](=O)[O-])cc23)-c2ccccc2N1`, for which the residual activity in test [1] is 50%; in test [15] it was 53%; in test [2], 34%; in test [3], 28%; in test [4], 103%; in [5], 129%. For the same compound, the residual activity was 81% in [6]; 64% in [7]; 60% in test [16]; 36% in test [8]; 79% in [17]; 77% in test [18]. Besides, the residual activity was determined as 73% in test [9]; 7% in [13]; 5% in test [14]; 60% in test [20]; 79% in test [19].

These data come from ChEMBL document CHEMBL2218924, “A broad activity screen in support of a chemogenomic map for kinase signalling research and drug discovery” (Biochem J, 2013).
